Our source for the Percent Effect values is ChEMBL document CHEMBL3988442, “University of Dundee, Small-Polar-MMV Screening Library” (2021).

The target in experiment [1] is T1, Aspartate--tRNA(Asp/Asn) ligase (Mycobacterium tuberculosis (strain ATCC 25618 / H37Rv)) (UniProt P9WFW3). Also: in the data most compounds retested in dose-response had high values.
T1 sequence (whole entry): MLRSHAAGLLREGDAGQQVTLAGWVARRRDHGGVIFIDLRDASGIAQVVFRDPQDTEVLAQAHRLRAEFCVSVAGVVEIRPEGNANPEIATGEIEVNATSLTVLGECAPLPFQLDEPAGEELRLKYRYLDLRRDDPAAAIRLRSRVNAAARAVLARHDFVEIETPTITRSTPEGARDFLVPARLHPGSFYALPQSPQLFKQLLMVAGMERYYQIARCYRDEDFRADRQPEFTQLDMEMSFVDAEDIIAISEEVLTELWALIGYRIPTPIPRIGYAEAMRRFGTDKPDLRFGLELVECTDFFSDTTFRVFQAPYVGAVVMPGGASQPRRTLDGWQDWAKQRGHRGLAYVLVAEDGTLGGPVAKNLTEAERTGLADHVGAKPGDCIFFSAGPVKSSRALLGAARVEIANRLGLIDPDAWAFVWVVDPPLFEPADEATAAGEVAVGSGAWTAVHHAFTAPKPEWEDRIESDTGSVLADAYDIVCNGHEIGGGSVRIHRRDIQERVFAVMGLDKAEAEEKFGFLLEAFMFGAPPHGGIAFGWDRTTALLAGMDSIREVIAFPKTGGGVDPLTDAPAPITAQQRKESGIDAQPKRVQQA
The experiment is described as follows: Assay for Asp RNA synthetase-1 from Mycobacterium tuberculosis. In kind it is functional. Also on record: scale not given: direction of the effect not stated beside the values. The note with it: 30 µM.

Experiment [2] concerns the target Shiga toxin 2 (Escherichia coli O157:H7) (UniProt P09385+P09386). The experiment in a line: E. coli 0.157:H7 Shiga Toxin SOP - stx2 screening assay. The following applies: 30 µM. Format: functional. Also on record: scale not given: direction of the effect not stated beside the values.

Regarding `CCS(=O)(=O)N1CCC[C@]2(C(=O)N(C)C)CN(c3ncccn3)C[C@@H]2C1`, the Percent Effect in experiment [1] was 2.53%; in experiment [2] it was -34.5%.

For the molecule `O=C1NCC[C@]12CN(Cc1ccoc1)C[C@H]2c1ccccc1`, the Percent Effect in experiment [1] is 1.06%; in experiment [2], -14.1%.

Take `O=C(c1cccnc1)N1CCCC(c2cc(C(F)F)n3ncnc3n2)C1` (stereo not given): the values for the Percent Effect in experiment [1] and in experiment [2] were 5.29% and 8.99%, respectively.

On to `Cc1cc(NS(=O)(=O)c2ccccc2F)ccc1-n1cccc1C(=O)O`, for which the results for the Percent Effect in experiment [1] and in experiment [2] were 6.98% and 0.354%, respectively.

Regarding `Cc1noc([C@@]23CCO[C@@H]2CCN(CC2CCOCC2)C3)n1`, the Percent Effect in experiment [1] was 6.14%; in experiment [2], -16.8%.

In the case of `c1cnn(CC2CCCCN2Cc2cn3ccsc3n2)c1` (stereo not given), the Percent Effect was 1.03% in experiment [1] and -12.1% in experiment [2].

Take `CC(C)Cc1ccc(S(=O)(=O)Nc2ccc(=O)n(C)c2)cc1`: the Percent Effect was 30.2% in experiment [1] and -23.8% in experiment [2].

Turning to `Cn1ncc2c(=O)[nH]c(CN(Cc3ccco3)C3CCCC3)nc21`, the Percent Effect in experiment [1] is -7.5%; in experiment [2] it was -31.6%.

Turning to `COCCC(=O)N1CC2(CCN(Cc3cccc(Cl)c3)CC2)C1`, the Percent Effect was -1.46% in experiment [1] and -17.6% in experiment [2].

With `O=C(CN1CCCC(Cn2cncn2)C1)NCc1ccco1` (stereo not given), the Percent Effect was -4.69% in experiment [1] and 14.2% in experiment [2].

As to `O=C(Cc1ccc(F)cc1)NCCNCC1CNc2ccnn2C1` (stereo not given), the values for the Percent Effect in experiment [1] and in experiment [2] were -2.44% and -33.6%, respectively.

Regarding `CN(C)c1cc2c(nn1)CCN(C(=O)C1Cc3ccccc3S1)C2` (stereo not given), the Percent Effect in experiment [1] was 1.89%; in experiment [2], -20.9%.

As to `CC(NC(=O)CSCC#N)c1cccc(NC(=O)c2ccccc2)c1` (stereo not given), the Percent Effect in experiment [1] was 1.91%; in experiment [2] it was 6.38%.

`CCCN1CC(C(=O)Nc2ccccn2)CC1=O` (stereo not given): the Percent Effect in experiment [1] is -1.33%; in experiment [2], 1.5%.

For `CCOc1ncccc1NC(=O)NCC(O)c1ccccc1OC` (stereo not given), the Percent Effect in experiment [1] is -0.742%; in experiment [2], -2.67%.

For the molecule `Cc1noc([C@H]2C[C@H]3OCC[C@H]3N(Cc3ccc4c(c3)OCO4)C2)n1`, the Percent Effect in experiment [1] is 2.03%; in experiment [2], -3.36%.

Turning to `Cc1nn(C)c(N2CCOCC2)c1CNC1CCOc2ccccc21` (stereo not given), the Percent Effect in experiment [1] is -2.83%; in experiment [2], 9.33%.

Take `CN(CC1COc2ccccc2O1)C(=O)NCCCn1ccnc1` (stereo not given): the Percent Effect is -0.767% in experiment [1] and 11.4% in experiment [2].

Consider `Cc1ncc(CNC(=O)CCc2cccc(F)c2)c(C2CCCN2C)n1` (stereo not given), for which the Percent Effect is 1.77% in experiment [1] and -9.03% in experiment [2].

With `Cc1c(NC(=O)NCC(C)N2CCOCC2)cccc1OC(F)F` (stereo not given), the Percent Effect in experiment [1] was -1.79%; in experiment [2], 3.31%.

Take `Cn1ncc2c1NC(=O)CC2c1ccccc1Cl` (stereo not given): the Percent Effect worked out at 1.14% in experiment [1] and 6% in experiment [2].

On to `Cc1cc(C2CCCN2CCCc2nc3ccccc3o2)on1` (stereo not given), for which the Percent Effect was -0.533% in experiment [1] and 28.6% in experiment [2].

Regarding `CC(C)c1nnc2n1CCN(C(=O)c1ccc3cc[nH]c3c1)C2`, the Percent Effect is -2.98% in experiment [1] and 3.97% in experiment [2].

`CNC(=O)CCc1cc(C)nc(C2CCCN2)n1` (stereo not given): the Percent Effect amounted to 7.7% in experiment [1] and 9.84% in experiment [2].

In the case of `CC(=O)N1C[C@@H](c2ccsc2)[C@@H]2CN(Cc3cccc(Cl)c3)CC[C@@H]21`, the Percent Effect in experiment [1] was -0.368%; in experiment [2], -9.53%.

Take `Cc1noc(CN2CCN(Cc3cccs3)CC2)n1`: the Percent Effect in experiment [1] was -1.85%; in experiment [2], 1.32%.

On to `O=C(CO[C@@H]1CC[C@H]2[C@H]1OCCN2CC1CCOCC1)N1CCCC1`, for which the Percent Effect was 0.943% in experiment [1] and -4.47% in experiment [2].

For `COc1cccc2cc(CNC(C)(C)C(=O)N3CCC(O)CC3)oc12`, the Percent Effect in experiment [1] is -1.57%; in experiment [2], 4.9%.

In the case of `COc1cc(NC(=O)c2ccccc2F)c(C(=O)N(C)C)cc1OC`, the results for the Percent Effect in experiment [1] and in experiment [2] were 8.8% and -68.8%, respectively.

In the case of `CN1N=C(C(=O)Nc2cc(F)ccc2OCC2CCCO2)CCC1=O` (stereo not given), the Percent Effect in experiment [1] was -1.12%; in experiment [2], 5.1%.

In the case of `Cc1noc(C(C)C)c1C(=O)NCCCN1CCCC1`, the Percent Effect in experiment [1] was 5.49%; in experiment [2], -21.7%.

Consider `Cc1cccc2cc(CNCCCN3CCOCC3)c(=O)[nH]c12`, for which the Percent Effect in experiment [1] is 0.253%; in experiment [2] it was -27.9%.

In the case of `NC(=O)c1ccc(NC(=O)CCN2CCCC(N3CCCC3)C2)cc1` (stereo not given), the Percent Effect in experiment [1] was -4.91%; in experiment [2] it was 24.7%.

In the case of `Cc1noc(C)c1CN1CC2(CCN(C(=O)c3cscn3)CC2)CC1=O`, the Percent Effect in experiment [1] was 6.36%; in experiment [2], -13.6%.

On to `COc1ccc(CNCC2CC2)cc1F`, for which the results for the Percent Effect in experiment [1] and in experiment [2] were 2.55% and 28.8%, respectively.

On to `O=C(NCc1cc(O)ncn1)C1CCOc2ccccc2C1` (stereo not given), for which the results for the Percent Effect in experiment [1] and in experiment [2] were -6.23% and 16%, respectively.

`CCn1cnnc1CNC(=O)NC(C)C(C)C` (stereo not given): the Percent Effect in experiment [1] was -2.43%; in experiment [2], 7.89%.

For the molecule `Cn1ccnc1CN1CCCN(C(=O)c2ccc3c(c2)COC3)CC1`, the Percent Effect in experiment [1] was determined as 0.393%; in experiment [2] it was 24.9%.

As for `Cc1nc(-c2ccc(C(=O)O)cc2)cc(C2CCN(C(C)C)C2)n1` (stereo not given), the Percent Effect in experiment [1] is 2.34%; in experiment [2] it was -5.82%.

Turning to `Cn1cnnc1C1CCCN(C(=O)NCCc2ccccc2F)C1` (stereo not given), the Percent Effect in experiment [1] is -6.03%; in experiment [2], 15.6%.

For `O=C(COc1cccc2c1CCC2=O)NCCSc1ccccc1`, the Percent Effect was 3.02% in experiment [1] and -30.6% in experiment [2].

Regarding `CCc1noc(CNc2ccc(F)cc2OCC2CC2)n1`, the Percent Effect in experiment [1] was 1.97%; in experiment [2] it was 0.5%.

For the molecule `CCn1ccnc1CN1CCCN(C(=O)c2sccc2C#N)CC1`, the values for the Percent Effect in experiment [1] and in experiment [2] were 1.71% and 2.81%, respectively.

As to `Cc1ccc(-c2cc(CN3CCCC(Cn4cncn4)C3)on2)cc1` (stereo not given), the Percent Effect is 2.71% in experiment [1] and -31.3% in experiment [2].

Regarding `Cn1cnc2c(N3CCCC3)nc(C3CCNCC3)cc21`, the Percent Effect in experiment [1] is 3.17%; in experiment [2] it was -31.9%.

Consider `OC(COc1ccccc1)CN1CCc2c(ncn2C2CC2)C1` (stereo not given), for which the Percent Effect in experiment [1] was -7.92%; in experiment [2], -25.6%.

Regarding `O=C(NCc1cncc2c1CCN(Cc1cccc(F)c1)C2)C1CC1`, the Percent Effect in experiment [1] is 1.78%; in experiment [2], -32.2%.

Take `CC(NC(=O)N(C)Cc1ccsc1)c1ccc2c(c1)OCO2` (stereo not given): the Percent Effect is 1.79% in experiment [1] and 28.8% in experiment [2].

`NC(=O)C1CCN(CCc2ccc(NC(=O)C3CCC3)cc2)CC1`: the Percent Effect is 3.99% in experiment [1] and -2.25% in experiment [2].

For `Cc1cc(C)n(CC2CCCN2CCCS(N)(=O)=O)n1` (stereo not given), the Percent Effect in experiment [1] is -0.589%; in experiment [2], -25.1%.
